Test results published in the supplement of paper PMC10849652.
About 7,900 targets were measured; listed, in parts, are those with a hit and a random draw of the rest. About 0.6% of all pairs of compound and target were hits. Values without a mark were called inactive.

Columns and labels:
Test in all cases: log2 fold change, soluble protein after heating vs DMSO (PISA); higher = thermal stabilisation; K562 cells, 10 uM, 30 min; active = over 0.2 and 3.5 SD of the protein, either way, in both replicates (recomputed)
[1] = compound: CS(=O)(=O)c1ccc(-c2cnc(N)c(C(=O)Nc3ccccc3)n2)cc1
Outline: (§1)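 Values are thermal stability changes relative to control samples and are taken from duplicates. They are stated as log2 fold changes. Before quantification by TMTpro 16plex LC-MS/MS with equalised channel sums, K562 cells at 2×10^6 cells/mL were treated with 10 μM compound for 30 min, heated in aliquots for 3 min across 48°C-58°C, pooled, extracted in PBS with 0.5% NP-40 at 4°C, and centrifuged at 21,000xg for 90 min to give the soluble supernatant.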

crizotinib = compound: C[C@@H](Oc1cc(-c2cnn(C3CCNCC3)c2)cnc1N)c1c(Cl)ccc(F)c1Cl [crizotinib]
Outline: as §1

[2] = compound: C[C@@H]1COCCN1C2=NC(=NC(=C2)C3(CC3)S(=O)(=O)C)C4=C5C=CNC5=CC=C4
Outline: as §1

[3] = compound: C[C@H](C1=CC=C(C=C1)C(=O)NC2=C3C=CNC3=NC=C2)N
Outline: as §1

duvelisib = compound: C[C@H](Nc1ncnc2nc[nH]c12)c1cc2cccc(Cl)c2c(=O)n1-c1ccccc1 [duvelisib]
Outline: as §1

gandotinib = compound: Cc1cc(Nc2cc(CN3CCOCC3)c3nc(C)c(Cc4ccc(Cl)cc4F)n3n2)n[nH]1 [gandotinib]
Outline: as §1

tozasertib = compound: Cc1cc(Nc2cc(N3CCN(C)CC3)nc(Sc3ccc(NC(=O)C4CC4)cc3)n2)n[nH]1 [tozasertib]
Outline: as §1

[4] = compound: Cc1cc(SCc2sc(-c3ccc(C(F)(F)F)cc3)nc2C)ccc1OCC(=O)O
Outline: as §1

doramapimod = compound: Cc1ccc(-n2nc(C(C)(C)C)cc2NC(=O)Nc2ccc(OCCN3CCOCC3)c3ccccc23)cc1 [doramapimod]
Outline: as §1

ispinesib = compound: Cc1ccc(C(=O)N(CCCN)[C@@H](c2nc3cc(Cl)ccc3c(=O)n2Cc2ccccc2)C(C)C)cc1 [ispinesib]
Outline: as §1

bafetinib = compound: Cc1ccc(NC(=O)c2ccc(CN3CC[C@H](N(C)C)C3)c(C(F)(F)F)c2)cc1Nc1nccc(-c2cncnc2)n1 [bafetinib]
Outline: as §1

[5] = compound: Cc1cccc(CC(=O)N2CCc3c2ccc(-c2cn(C)c4ncnc(N)c24)c3F)n1
Outline: as §1

nilotinib = compound: Cc1cn(-c2cc(NC(=O)c3ccc(C)c(Nc4nccc(-c5cccnc5)n4)c3)cc(C(F)(F)F)c2)cn1 [nilotinib]
Outline: as §1

[6] = compound: Cc1nc(Nc2n[nH]c3c2CN(C(=O)N[C@H](CN(C)C)c2ccccc2)C3(C)C)c2sccc2n1
Outline: as §1

dasatinib = compound: Cc1nc(Nc2ncc(C(=O)Nc3c(C)cccc3Cl)s2)cc(N2CCN(CCO)CC2)n1 [dasatinib]
Outline: as §1

[7] = compound: Cc1ncc(-c2ccnc(Nc3ccc(S(C)(=O)=O)cc3)n2)n1C(C)C
Outline: as §1

[8] = compound: Cn1cc(-c2ccc3c(c2)CCN3C(=O)Cc2cccc(C(F)(F)F)c2)c2c(N)ncnc21
Outline: as §1

[9] = compound: Cn1cc(-c2ccc3nnc(C(F)(F)c4ccc5ncccc5c4)n3n2)cn1
Outline: as §1

tipifarnib = compound: Cn1cncc1[C@@](N)(c1ccc(Cl)cc1)c1ccc2c(c1)c(-c1cccc(Cl)c1)cc(=O)n2C [tipifarnib]
Outline: as §1

mubritinib = compound: FC(F)(F)c1ccc(/C=C/c2nc(COc3ccc(CCCCn4ccnn4)cc3)co2)cc1 [mubritinib]
Outline: as §1

Chain of UniProt O15400 (O15400 whole entry, looked up): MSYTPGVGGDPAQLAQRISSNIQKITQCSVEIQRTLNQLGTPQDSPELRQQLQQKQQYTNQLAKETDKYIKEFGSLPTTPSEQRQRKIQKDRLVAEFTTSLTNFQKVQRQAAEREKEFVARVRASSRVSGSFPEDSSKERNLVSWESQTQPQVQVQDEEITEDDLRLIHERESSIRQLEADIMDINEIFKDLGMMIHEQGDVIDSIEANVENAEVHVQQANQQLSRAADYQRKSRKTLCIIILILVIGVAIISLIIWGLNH
Chain of UniProt Q86VP1 (Q86VP1 whole entry, looked up): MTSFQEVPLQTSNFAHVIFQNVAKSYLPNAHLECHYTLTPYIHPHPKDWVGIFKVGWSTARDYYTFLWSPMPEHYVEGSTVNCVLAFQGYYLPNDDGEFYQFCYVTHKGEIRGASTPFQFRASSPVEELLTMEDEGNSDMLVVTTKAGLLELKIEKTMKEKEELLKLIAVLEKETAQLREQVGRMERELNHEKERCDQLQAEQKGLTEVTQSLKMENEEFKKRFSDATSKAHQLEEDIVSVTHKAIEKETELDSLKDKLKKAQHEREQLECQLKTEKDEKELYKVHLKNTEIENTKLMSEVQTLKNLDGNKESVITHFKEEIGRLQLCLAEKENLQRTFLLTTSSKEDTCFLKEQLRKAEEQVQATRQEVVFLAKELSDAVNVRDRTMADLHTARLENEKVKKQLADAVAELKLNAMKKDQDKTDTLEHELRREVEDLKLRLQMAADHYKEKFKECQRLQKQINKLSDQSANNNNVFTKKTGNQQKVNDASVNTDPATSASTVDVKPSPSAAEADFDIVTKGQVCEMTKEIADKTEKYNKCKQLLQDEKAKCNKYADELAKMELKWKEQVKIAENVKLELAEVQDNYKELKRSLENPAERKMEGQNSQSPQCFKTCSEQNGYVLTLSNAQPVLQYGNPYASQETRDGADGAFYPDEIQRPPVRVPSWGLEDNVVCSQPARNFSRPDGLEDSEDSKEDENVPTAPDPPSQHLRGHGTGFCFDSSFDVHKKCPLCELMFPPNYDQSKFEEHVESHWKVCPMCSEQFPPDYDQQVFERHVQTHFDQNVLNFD
Chain of UniProt Q07157 (Q07157 whole entry, looked up): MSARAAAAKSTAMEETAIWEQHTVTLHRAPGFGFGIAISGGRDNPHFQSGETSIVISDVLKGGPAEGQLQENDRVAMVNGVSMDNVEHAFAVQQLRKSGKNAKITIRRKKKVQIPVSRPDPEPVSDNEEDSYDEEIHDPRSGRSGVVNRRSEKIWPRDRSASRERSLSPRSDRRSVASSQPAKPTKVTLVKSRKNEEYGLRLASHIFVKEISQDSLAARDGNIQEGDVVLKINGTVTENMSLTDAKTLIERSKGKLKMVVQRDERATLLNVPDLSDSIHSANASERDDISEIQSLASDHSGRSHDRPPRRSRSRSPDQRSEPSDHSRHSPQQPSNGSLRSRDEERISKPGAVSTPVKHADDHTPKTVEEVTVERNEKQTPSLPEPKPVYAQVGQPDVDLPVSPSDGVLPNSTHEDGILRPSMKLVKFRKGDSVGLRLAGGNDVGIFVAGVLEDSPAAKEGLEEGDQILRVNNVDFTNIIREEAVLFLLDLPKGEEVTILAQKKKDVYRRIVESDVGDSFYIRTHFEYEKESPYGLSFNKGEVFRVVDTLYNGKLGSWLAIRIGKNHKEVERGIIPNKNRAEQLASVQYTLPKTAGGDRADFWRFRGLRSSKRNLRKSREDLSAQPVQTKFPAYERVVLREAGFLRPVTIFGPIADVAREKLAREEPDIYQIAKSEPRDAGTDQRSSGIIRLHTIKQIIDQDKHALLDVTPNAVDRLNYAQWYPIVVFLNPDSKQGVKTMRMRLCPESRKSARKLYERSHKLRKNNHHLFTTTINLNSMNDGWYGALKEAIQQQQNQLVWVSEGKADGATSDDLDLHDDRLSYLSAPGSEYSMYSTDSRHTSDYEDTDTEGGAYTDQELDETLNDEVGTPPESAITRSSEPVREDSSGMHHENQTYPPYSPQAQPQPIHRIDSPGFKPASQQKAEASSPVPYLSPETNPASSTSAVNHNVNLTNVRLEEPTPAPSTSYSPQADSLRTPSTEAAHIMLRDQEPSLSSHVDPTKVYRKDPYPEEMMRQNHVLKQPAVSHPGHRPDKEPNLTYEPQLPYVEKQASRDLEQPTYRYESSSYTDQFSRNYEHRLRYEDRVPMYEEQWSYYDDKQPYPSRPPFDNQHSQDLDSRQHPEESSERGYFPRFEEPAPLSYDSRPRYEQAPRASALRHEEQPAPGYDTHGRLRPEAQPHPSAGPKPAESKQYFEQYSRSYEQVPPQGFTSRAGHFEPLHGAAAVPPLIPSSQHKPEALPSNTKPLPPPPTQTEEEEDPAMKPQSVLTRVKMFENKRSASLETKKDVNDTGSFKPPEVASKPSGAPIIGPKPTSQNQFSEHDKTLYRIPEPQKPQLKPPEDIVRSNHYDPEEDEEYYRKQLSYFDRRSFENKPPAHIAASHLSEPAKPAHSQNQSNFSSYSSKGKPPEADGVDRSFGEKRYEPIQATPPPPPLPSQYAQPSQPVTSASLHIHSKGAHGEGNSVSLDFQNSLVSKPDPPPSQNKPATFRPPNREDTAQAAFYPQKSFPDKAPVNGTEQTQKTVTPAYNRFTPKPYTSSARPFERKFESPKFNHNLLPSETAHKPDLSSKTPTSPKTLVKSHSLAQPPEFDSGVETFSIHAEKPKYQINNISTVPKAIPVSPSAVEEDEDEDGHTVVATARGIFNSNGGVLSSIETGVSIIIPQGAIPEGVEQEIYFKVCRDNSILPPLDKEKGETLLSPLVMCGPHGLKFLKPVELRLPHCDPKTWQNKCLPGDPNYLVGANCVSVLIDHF
Chain of UniProt Q9ULP9 (Q9ULP9 whole entry, looked up): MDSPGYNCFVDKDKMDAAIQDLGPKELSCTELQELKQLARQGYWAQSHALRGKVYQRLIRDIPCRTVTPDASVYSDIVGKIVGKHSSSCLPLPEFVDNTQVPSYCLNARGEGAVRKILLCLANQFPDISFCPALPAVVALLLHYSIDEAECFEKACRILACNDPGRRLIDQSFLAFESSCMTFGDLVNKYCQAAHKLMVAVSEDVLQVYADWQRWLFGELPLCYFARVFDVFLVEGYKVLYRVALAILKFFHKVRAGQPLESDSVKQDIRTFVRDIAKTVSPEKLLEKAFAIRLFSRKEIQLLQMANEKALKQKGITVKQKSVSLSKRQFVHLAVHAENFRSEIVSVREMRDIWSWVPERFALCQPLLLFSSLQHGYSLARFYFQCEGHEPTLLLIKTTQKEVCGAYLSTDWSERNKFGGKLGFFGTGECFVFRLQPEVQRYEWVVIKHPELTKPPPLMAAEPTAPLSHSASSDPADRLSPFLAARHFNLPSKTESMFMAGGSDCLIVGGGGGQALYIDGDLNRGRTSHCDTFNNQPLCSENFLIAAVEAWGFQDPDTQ
Chain of UniProt P23497 (P23497 whole entry, looked up): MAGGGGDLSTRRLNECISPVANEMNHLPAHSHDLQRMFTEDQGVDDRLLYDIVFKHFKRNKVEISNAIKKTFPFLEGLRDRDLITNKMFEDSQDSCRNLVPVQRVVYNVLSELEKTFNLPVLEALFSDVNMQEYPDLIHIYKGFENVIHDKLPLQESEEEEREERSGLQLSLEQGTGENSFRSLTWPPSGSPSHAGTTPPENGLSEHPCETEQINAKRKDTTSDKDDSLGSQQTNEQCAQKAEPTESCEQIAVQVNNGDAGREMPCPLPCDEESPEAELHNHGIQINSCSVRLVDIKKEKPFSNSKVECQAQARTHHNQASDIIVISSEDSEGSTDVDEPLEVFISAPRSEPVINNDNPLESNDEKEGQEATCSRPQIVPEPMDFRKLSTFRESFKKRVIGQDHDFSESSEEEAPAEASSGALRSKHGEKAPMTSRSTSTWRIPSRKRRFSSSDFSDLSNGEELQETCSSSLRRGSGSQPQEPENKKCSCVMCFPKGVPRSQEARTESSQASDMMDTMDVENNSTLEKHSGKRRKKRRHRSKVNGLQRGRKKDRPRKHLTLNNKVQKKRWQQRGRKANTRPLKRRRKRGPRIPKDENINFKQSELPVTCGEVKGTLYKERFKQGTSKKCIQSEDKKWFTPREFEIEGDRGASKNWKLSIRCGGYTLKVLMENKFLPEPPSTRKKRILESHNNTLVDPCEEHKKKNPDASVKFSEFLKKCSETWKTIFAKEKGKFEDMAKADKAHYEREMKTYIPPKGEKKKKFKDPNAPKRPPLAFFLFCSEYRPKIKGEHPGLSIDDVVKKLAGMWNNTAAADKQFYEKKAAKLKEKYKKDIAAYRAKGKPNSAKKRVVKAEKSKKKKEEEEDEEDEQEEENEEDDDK
Chain of UniProt Q86VD7 (Q86VD7 whole entry, looked up): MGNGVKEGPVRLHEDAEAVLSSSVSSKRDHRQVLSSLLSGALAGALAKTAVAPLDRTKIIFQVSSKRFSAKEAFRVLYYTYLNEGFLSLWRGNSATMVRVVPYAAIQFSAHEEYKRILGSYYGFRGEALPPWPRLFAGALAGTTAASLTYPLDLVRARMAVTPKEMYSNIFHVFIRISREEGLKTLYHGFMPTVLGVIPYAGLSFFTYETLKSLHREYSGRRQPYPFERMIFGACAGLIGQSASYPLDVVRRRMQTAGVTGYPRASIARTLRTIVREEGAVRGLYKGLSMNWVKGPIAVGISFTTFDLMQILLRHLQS
Chain of UniProt Q16842 (Q16842 whole entry, looked up): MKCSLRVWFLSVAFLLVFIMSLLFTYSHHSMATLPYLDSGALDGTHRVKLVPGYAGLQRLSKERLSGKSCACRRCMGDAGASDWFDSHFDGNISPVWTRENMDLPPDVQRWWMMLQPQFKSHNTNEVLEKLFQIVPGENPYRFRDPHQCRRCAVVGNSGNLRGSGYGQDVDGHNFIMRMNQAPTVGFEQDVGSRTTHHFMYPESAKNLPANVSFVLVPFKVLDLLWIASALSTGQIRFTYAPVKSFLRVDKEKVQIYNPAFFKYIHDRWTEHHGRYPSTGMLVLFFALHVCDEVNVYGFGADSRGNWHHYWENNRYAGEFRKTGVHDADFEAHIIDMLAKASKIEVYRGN

Target	log2 fold change [1]	log2 fold change (crizotinib)	log2 fold change [2]	log2 fold change [3]	log2 fold change (duvelisib)	log2 fold change (gandotinib)	log2 fold change (tozasertib)	log2 fold change [4]	log2 fold change (doramapimod)	log2 fold change (ispinesib)	log2 fold change (bafetinib)	log2 fold change [5]	log2 fold change (nilotinib)	log2 fold change [6]	log2 fold change (dasatinib)	log2 fold change [7]	log2 fold change [8]	log2 fold change [9]	log2 fold change (tipifarnib)	log2 fold change (mubritinib)
TCERG1 (UniProt O14776)	0.079	0.073	0.125	-0.063	0.138	-0.057	0.112	0.179	-0.079	0.015	0.03	0.077	-0.093	-0.24	-0.26	0.02	0.088	0.07	-0.097	0.183
TBC1D24 (UniProt Q9ULP9)	0.018	-0.235	0.08	-0.014	0.04	-0.361	-0.119	0.073	0.061	-0.218	-0.007	0.049	-0.069	-0.318 (active)	-0.15	-0.219	0.098	-0.045	-0.106	0.097
ST3GAL2 (UniProt Q16842)	0.096	-0.288	-0.017	0.006	0.035	0.127	0.024	0.033	0	-0.096	0.092	-0.008	0.191	-0.042	0.179	0.081	-0.039	-0.022	0.076	-0.026
SLC25A42 (UniProt Q86VD7)	-0.054	0.028	0.015	-0.055	0.005	0.09	-0.021	-0.003	-0.004	0.054	-0.081	-0.069	0.009	-0.024	-0.025	0.048	-0.022	-0.049	0.017	0.051
TAX1BP1 (UniProt Q86VP1)	-0.001	-0.009	-0.058	0.042	0.168	0.156	0.152	0.069	0.062	-0.067	0.011	-0.095	-0.086	0.011	-0.024	0.047	-0.068	0.027	0.092	0.045
SP100 isoform 4 (UniProt P23497)	-0.002	0.062	0.071	-0.1	0.074	-0.008	0.033	-0.016	-0.046	0.062	-0.047	-0.056	-0.02	-0.061	-0.054	-0.057	0.02	0.026	-0.087	0.043
STRN (UniProt O43815)	0.016	0.068	-0.004	-0.125	0.046	-0.048	0.048	0.076	-0.018	0.198	-0.016	0.063	0.014	0.048	-0.068	-0.008	0.022	-0.064	0	0.021
SRSF10 (UniProt O75494)	-0.176	0.153	-0.539	0.259	-0.139	0.183	0.095	0.036	0.222	-0.172	0.044	-0.1	0.089	-0.079	0.336	0.076	-0.498	-0.173	0.215	-0.089
SPART (UniProt Q8N0X7)	0.006	-0.107	0.056	0.101	0.053	-0.088	0.044	0.055	0.014	-0.001	-0.041	-0.024	-0.047	-0.006	-0.117	0.051	-0.025	0.059	-0.077	0.063
STK26 (UniProt Q9P289)	-0.019	-0.308 (active)	0.123	0.049	-0.01	-0.061	-0.11	-0.01	-0.034	-0.146	-0.057	0.026	-0.089	0.198	-0.319 (active)	-0.057	-0.058	0.015	-0.036	-0.036
TJP1 (UniProt Q07157)	0.004	-0.016	0.044	-0.06	0.076	-0.124	0.064	0.061	-0.01	0.026	-0.061	0.008	0.024	-0.199	-0.092	-0.037	-0.028	-0.02	-0.025	0.073
SPINDOC (UniProt Q9BUA3)	0.09	0.104	-0.059	-0.074	-0.296	-0.001	0.14	0.053	0.097	-0.008	-0.149	-0.031	0.049	-0.458 (active)	-0.105	-0.127	-0.085	-0.044	0.046	0.04
SURF1 (UniProt Q15526)	-0.001	-0.008	0.043	-0.013	0	-0.066	0.016	0.032	0.01	-0.181	-0.184	-0.042	-0.065	0.028	-0.028	0.011	0.021	0.019	-0.061	0.042
TANK (UniProt Q92844)	-0.032	0.287	-0.021	0.069	0.038	0.135	0.112	0.091	-0.015	-0.064	-0.049	-0.106	0.054	0.337 (active)	-0.025	0.082	-0.021	-0.036	-0.016	0.03
STX7 (UniProt O15400)	0	-0.187	0.015	-0.042	-0.023	-0.18	-0.021	-0.055	0.04	-0.246 (active)	-0.06	-0.135	0.009	0.013	0.03	-0.017	-0.007	0.029	0.025	0.007
